Hit rate of the full screen: of about 5,500 compounds, about 2,000 (36%) were called active. Roughly 18% stayed inconclusive and do not appear here. Rule as the data show it: active = normalized growth mostly below about 0.91 (no sharp cut-off); inconclusive = no clear call, values can overlap the other calls; inactive = mostly above about 0.92. The list shows a part of the results.
Assay: chemical genetic growth profiling, strain panel (AID 1159580);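 also: tested at 20 µM; growth read once vehicle control cultures reached saturation at 30 °C; 1 = growth at the plate median or of vehicle wells; lower values mean less growth of the strain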
Details: growth OD

Measured: normalized growth

NC(=NCCC[C@H](N)C(=O)O)NC(CCC(=O)O)C(=O)O (stereo partly drawn)
inactive: S. cerevisiae deletion strains, locus YAL021C, strain ccr4, hits give low values 1 | S. cerevisiae deletion strains, locus YAL026C, strain drs2, hits give low values 1 | S. cerevisiae deletion strains, locus YAL030W, strain snc1, hits give low values 1 | S. cerevisiae deletion strains, locus YBL061C, strain skt5, hits give low values 1.01 | S. cerevisiae deletion strains, locus YBR009C, strain hhf1, hits give low values 1 | S. cerevisiae deletion strains, locus YBR021W, strain FUR4, hits give low values 1.02 | S. cerevisiae deletion strains, locus YBR023C, strain chs3, hits give low values 1.01 | S. cerevisiae deletion strains, locus YBR171W, strain sec66, hits give low values 1.02 | S. cerevisiae deletion strains, locus YBR229C, strain ROT2, hits give low values 1.01 | S. cerevisiae deletion strains, locus YBR231C, strain swc5, hits give low values 1.01 | S. cerevisiae deletion strains, locus YBR279W, strain paf1, hits give low values 0.998 | S. cerevisiae deletion strains, locus YCL011C, strain gbp2, hits give low values 1.01 | S. cerevisiae deletion strains, locus YCL016C, strain dcc1, hits give low values 1.01 | S. cerevisiae deletion strains, locus YCL029C, strain bik1, hits give low values 1.03 | S. cerevisiae deletion strains, locus YCL061C, strain MRC1, hits give low values 0.998 | S. cerevisiae deletion strains, locus YCL069W, strain vba3, hits give low values 1.01 | S. cerevisiae deletion strains, locus YCR088W, strain abp1, hits give low values 1.01 | S. cerevisiae deletion strains, locus YDL005C, strain med2, hits give low values 1.01 | S. cerevisiae deletion strains, locus YDL035C, strain GPR1, hits give low values 1.02 | S. cerevisiae deletion strains, locus YDL040C, strain nat1, hits give low values 1.01 | S. cerevisiae deletion strains, locus YDL074C, strain BRE1, hits give low values 1.05 | S. cerevisiae deletion strains, locus YDL101C, strain DUN1, hits give low values 1.01 | S. cerevisiae deletion strains, locus YDL185W, strain tfp1, hits give low values 1.01 | S. cerevisiae deletion strains, locus YDL192W, strain arf1, hits give low values 1.02 | S. cerevisiae deletion strains, locus YDR001C, strain nth1, hits give low values 1.01 | S. cerevisiae deletion strains, locus YDR069C, strain doa4, hits give low values 1.01 | S. cerevisiae deletion strains, locus YDR101C, strain arx1, hits give low values 1.04 | S. cerevisiae deletion strains, locus YDR137W, strain rgp1, hits give low values 0.992 | S. cerevisiae deletion strains, locus YDR159W, strain sac3, hits give low values 1.01 | S. cerevisiae deletion strains, locus YDR162C, strain NBP2, hits give low values 0.977 | S. cerevisiae deletion strains, locus YDR195W, strain ref2 0.974 | S. cerevisiae deletion strains, locus YDR297W, strain sur2, hits give low values 1.01 | S. cerevisiae deletion strains, locus YDR318W, strain mcm21, hits give low values 1 | S. cerevisiae deletion strains, locus YDR334W, strain swr1, hits give low values 1.01 | S. cerevisiae deletion strains, locus YDR335W, strain msn5, hits give low values 0.995 | S. cerevisiae deletion strains, locus YDR388W, hits give low values 1.02 | S. cerevisiae deletion strains, locus YDR392W, strain spt3, hits give low values 1.02 | S. cerevisiae deletion strains, locus YDR502C, strain sam2, hits give low values 1.01 | S. cerevisiae deletion strains, locus YEL003W, strain gim4, hits give low values 1 | S. cerevisiae deletion strains, locus YEL037C, strain rad23, hits give low values 1 | S. cerevisiae deletion strains, locus YEL061C, strain CIN8 (second series), hits give low values 1 | S. cerevisiae deletion strains, locus YEL061C, strain CIN8, hits give low values 1.01 | S. cerevisiae deletion strains, locus YER015W, strain faa2, hits give low values 1.01 | S. cerevisiae deletion strains, locus YER016W, strain bim1, hits give low values 1 | S. cerevisiae deletion strains, locus YER110C, hits give low values 1.01 | S. cerevisiae deletion strains, locus YER111C, strain swi4, hits give low values 0.996 | S. cerevisiae deletion strains, locus YER155C, strain BEM2 (second series), hits give low values 1.02 | S. cerevisiae deletion strains, locus YER155C, strain BEM2, hits give low values 1.01 | S. cerevisiae deletion strains, locus YER167W, strain BCK2, hits give low values 1.02 | S. cerevisiae deletion strains, locus YFR010W, strain ubp6, hits give low values 1.01 | S. cerevisiae deletion strains, locus YGL078C, strain dbp3, hits give low values 1.02 | S. cerevisiae deletion strains, locus YGL086W, strain mad1, hits give low values 1.04 | S. cerevisiae deletion strains, locus YGL167C, strain pmr1, hits give low values 1.01 | S. cerevisiae deletion strains, locus YGL173C, strain kem1, hits give low values 1.01 | S. cerevisiae deletion strains, locus YGL227W, strain vid30, hits give low values 1.01 | S. cerevisiae deletion strains, locus YGL240W, strain doc1, hits give low values 1.02 | S. cerevisiae deletion strains, locus YGL248W, strain PDE1, hits give low values 0.999 | S. cerevisiae deletion strains, locus YGL253W, strain hxk2, hits give low values 1.01 | S. cerevisiae deletion strains, locus YGR078C, strain PAC10, hits give low values 1.01 | S. cerevisiae deletion strains, locus YGR135W, strain pre9, hits give low values 1.04 | S. cerevisiae deletion strains, locus YGR252W, strain gcn5, hits give low values 0.991 | S. cerevisiae deletion strains, locus YHR013C, strain ard1, hits give low values 1.03 | S. cerevisiae deletion strains, locus YHR027C, strain rpn1, hits give low values 1.02 | S. cerevisiae deletion strains, locus YHR030C, strain SLT2, hits give low values 1.01 | S. cerevisiae deletion strains, locus YHR079C, strain IRE1 (second series), hits give low values 1 | S. cerevisiae deletion strains, locus YHR094C, strain hxt1, hits give low values 1.01 | S. cerevisiae deletion strains, locus YHR129C, strain ARP1, hits give low values 1.01 | S. cerevisiae deletion strains, locus YHR142W, strain chs7, hits give low values 1.02 | S. cerevisiae deletion strains, locus YHR200W, strain rpn10, hits give low values 1 | S. cerevisiae deletion strains, locus YIL066C, strain RNR3, hits give low values 1.01 | S. cerevisiae deletion strains, locus YIL073C, strain SPO22, hits give low values 1.06 | S. cerevisiae deletion strains, locus YIL125W, strain kgd1, hits give low values 1.02 | S. cerevisiae deletion strains, locus YIR030C, strain dcg1, hits give low values 1.01 | S. cerevisiae deletion strains, locus YJL092W, strain hpr5, hits give low values 1.01 | S. cerevisiae deletion strains, locus YJL095W, strain BCK1 (second series), hits give low values 1.01 | S. cerevisiae deletion strains, locus YJL095W, strain BCK1, hits give low values 1.01 | S. cerevisiae deletion strains, locus YJL115W, strain asf1, hits give low values 1 | S. cerevisiae deletion strains, locus YJL129C, strain trk1, hits give low values 1.01 | S. cerevisiae deletion strains, locus YJL134W, strain LCB3, hits give low values 1.01 | S. cerevisiae deletion strains, locus YJL154C, strain vps35, hits give low values 1.01 | S. cerevisiae deletion strains, locus YJL164C, strain tpk1, hits give low values 1.01 | S. cerevisiae deletion strains, locus YJL166W, strain qcr8, hits give low values 1.01 | S. cerevisiae deletion strains, locus YJL168C, strain set2, hits give low values 1.04 | S. cerevisiae deletion strains, locus YJL187C, strain SWE1 (second series), hits give low values 1 | S. cerevisiae deletion strains, locus YJL187C, strain SWE1, hits give low values 1 | S. cerevisiae deletion strains, locus YJR043C, strain POL32, hits give low values 1 | S. cerevisiae deletion strains, locus YKL009W, strain mrt4, hits give low values 1.03 | S. cerevisiae deletion strains, locus YKL068W, hits give low values 1 | S. cerevisiae deletion strains, locus YKL085W, strain MDH1 (second series), hits give low values 1.01 | S. cerevisiae deletion strains, locus YKL085W, strain MDH1, hits give low values 1.01 | S. cerevisiae deletion strains, locus YKL160W, strain elf1, hits give low values 1.02 | S. cerevisiae deletion strains, locus YKL190W, strain CNB1, hits give low values 1.01 | S. cerevisiae deletion strains, locus YKR001C, strain vps1, hits give low values 1.06 | S. cerevisiae deletion strains, locus YKR026C, strain gcn3, hits give low values 1.01 | S. cerevisiae deletion strains, locus YKR091W, strain srl3, hits give low values 1.01 | S. cerevisiae deletion strains, locus YLL001W, strain dnm1, hits give low values 1.01 | S. cerevisiae deletion strains, locus YLL026W, hits give low values 1.01 | S. cerevisiae deletion strains, locus YLL041C, strain sdh2, hits give low values 1.01 | S. cerevisiae deletion strains, locus YLR027C, strain aat2, hits give low values 0.998 | S. cerevisiae deletion strains, locus YLR039C, strain RIC1, hits give low values 1 | S. cerevisiae deletion strains, locus YLR058C, strain SHM2, hits give low values 1.01 | S. cerevisiae deletion strains, locus YLR102C, strain apc9, hits give low values 1.02 | S. cerevisiae deletion strains, locus YLR221C, strain rsa3, hits give low values 1.02 | S. cerevisiae deletion strains, locus YLR258W, strain gsy2, hits give low values 1.01 | S. cerevisiae deletion strains, locus YLR262C, strain YPT6 (second series), hits give low values 0.996 | S. cerevisiae deletion strains, locus YLR262C, strain YPT6, hits give low values 1.02 | S. cerevisiae deletion strains, locus YLR268W, strain sec22, hits give low values 1.04 | S. cerevisiae deletion strains, locus YLR320W, strain mms22, hits give low values 1.02 | S. cerevisiae deletion strains, locus YLR330W, strain CHS5, hits give low values 1.01 | S. cerevisiae deletion strains, locus YLR342W, strain FKS1 (second series), hits give low values 1.06 | S. cerevisiae deletion strains, locus YLR342W, strain FKS1, hits give low values 1.01 | S. cerevisiae deletion strains, locus YLR357W, strain rsc2, hits give low values 1.03 | S. cerevisiae deletion strains, locus YLR370C, strain arc18, hits give low values 1.01 | S. cerevisiae deletion strains, locus YLR371W, strain rom2, hits give low values 1.02 | S. cerevisiae deletion strains, locus YLR384C, strain iki3, hits give low values 0.996 | S. cerevisiae deletion strains, locus YLR418C, strain cdc73, hits give low values 1.01 | S. cerevisiae deletion strains, locus YML016C, strain PPZ1, hits give low values 1 | S. cerevisiae deletion strains, locus YML032C, strain rad52, hits give low values 1.02 | S. cerevisiae deletion strains, locus YML120C, strain ndi1, hits give low values 1 | S. cerevisiae deletion strains, locus YML124C, strain tub3, hits give low values 1.01 | S. cerevisiae deletion strains, locus YMR058W, strain fet3, hits give low values 1.01 | S. cerevisiae deletion strains, locus YMR078C, strain ctf18, hits give low values 1.01 | S. cerevisiae deletion strains, locus YMR125W, strain sto1, hits give low values 0.999 | S. cerevisiae deletion strains, locus YMR129W, hits give low values 0.997 | S. cerevisiae deletion strains, locus YMR205C, strain PFK2, hits give low values 1.02 | S. cerevisiae deletion strains, locus YMR223W, strain ubp8, hits give low values 0.985 | S. cerevisiae deletion strains, locus YMR231W, strain pep5, hits give low values 0.989 | S. cerevisiae deletion strains, locus YMR307W, strain GAS1, hits give low values 1 | S. cerevisiae deletion strains, locus YNL067W, strain RPL9B, hits give low values 0.995 | S. cerevisiae deletion strains, locus YNL071W, strain lat1, hits give low values 1.01 | S. cerevisiae deletion strains, locus YNL153C, strain GIM3, hits give low values 0.989 | S. cerevisiae deletion strains, locus YNL209W, strain ssb2, hits give low values 1 | S. cerevisiae deletion strains, locus YNL233W, strain BNI4, hits give low values 1.03 | S. cerevisiae deletion strains, locus YNL248C, strain rpa49, hits give low values 1.01 | S. cerevisiae deletion strains, locus YNL250W, strain rad50, hits give low values 1.02 | S. cerevisiae deletion strains, locus YNL271C, strain bni1, hits give low values 0.999 | S. cerevisiae deletion strains, locus YNL298W, strain CLA4, hits give low values 1.01 | S. cerevisiae deletion strains, locus YNL307C, strain MCK1, hits give low values 1.03 | S. cerevisiae deletion strains, locus YNL322C, strain KRE1 (second series), hits give low values 1.01 | S. cerevisiae deletion strains, locus YNL322C, strain KRE1, hits give low values 1.01 | S. cerevisiae deletion strains, locus YNR049C, strain mso1, hits give low values 1.02 | S. cerevisiae deletion strains, locus YNR052C, strain pop2, hits give low values 1.01 | S. cerevisiae deletion strains, locus YOL012C, strain htz1 1.47 | S. cerevisiae deletion strains, locus YOL147C, strain pex11, hits give low values 1.02 | S. cerevisiae deletion strains, locus YOR001W, strain rrp6, hits give low values 1.02 | S. cerevisiae deletion strains, locus YOR061W, strain CKA2, hits give low values 1.01 | S. cerevisiae deletion strains, locus YOR069W, strain VPS5, hits give low values 1.01 | S. cerevisiae deletion strains, locus YOR070C, strain gyp1, hits give low values 1 | S. cerevisiae deletion strains, locus YOR080W, strain dia2, hits give low values 0.999 | S. cerevisiae deletion strains, locus YOR083W, strain WHI5, hits give low values 1 | S. cerevisiae deletion strains, locus YOR106W, strain vam3, hits give low values 1.02 | S. cerevisiae deletion strains, locus YOR136W, strain idh2, hits give low values 1.05 | S. cerevisiae deletion strains, locus YOR144C, strain elg1, hits give low values 1.02 | S. cerevisiae deletion strains, locus YOR184W, strain ser1, hits give low values 1.01 | S. cerevisiae deletion strains, locus YOR265W, strain rbl2, hits give low values 1 | S. cerevisiae deletion strains, locus YOR270C, strain vph1, hits give low values 1.02 | S. cerevisiae deletion strains, locus YOR290C, strain snf2, hits give low values 1.02 | S. cerevisiae deletion strains, locus YOR316C, strain cot1, hits give low values 1.02 | S. cerevisiae deletion strains, locus YPL051W, strain arl3, hits give low values 0.995 | S. cerevisiae deletion strains, locus YPL078C, strain atp4, hits give low values 1 | S. cerevisiae deletion strains, locus YPL106C, strain sse1, hits give low values 1.02 | S. cerevisiae deletion strains, locus YPL240C, strain hsp82, hits give low values 1 | S. cerevisiae deletion strains, locus YPR119W, strain clb2, hits give low values 1.01 | S. cerevisiae deletion strains, locus YPR141C, strain kar3, hits give low values 1.01 | S. cerevisiae deletion strains, locus YPR163C, strain tif3, hits give low values 1.02 | S. cerevisiae deletion strains, locus YPR167C, strain met16, hits give low values 1.02 | S. cerevisiae deletion strains, strain wtn01, hits give low values 1.05 | S. cerevisiae strains, strain wild type, hits give low values 1.01

From PubChem BioAssay AID1159580 (chemical genetic matrix, 2015)
